Our source for the outcome and AC50 values is PubChem BioAssay (EPA / NIEHS).

Read-out in test [1]: UDP glucuronosyltransferase (UGT1A6), UGT1A6 (gene 54578)
In words: LTEA_HepaRG_UGT1A6: Life Technologies and Expression Analysis (LTEA) Assay for UDP glucuronosyltransferase (UGT1A6) using HepaRG (AID 2283539; active = hit-call score of the fitted dose curve at least 0.9, where 1 is the maximum; inactive = score below 0.9). The conditions noted are these: mRNA level, 48 h; actives raise or lower the signal. In short, it runs like this: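 Expression was quantified by TaqMan qRT-PCR on Fluidigm arrays with ACTB/GAPDH/POLR2A normalization and bidirectional fitting against 0.5% DMSO. HepaRG cells (~100,000/well) were treated in duplicate for 48 h at eight half-log concentrations up to 100 uM in serum-free induction medium.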

Read-out in test [2]: X-box binding protein 1 (XBP1), XBP1 (gene 7494)
Nature of the test: LTEA_HepaRG_XBP1: Life Technologies and Expression Analysis (LTEA) Assay for X-box binding protein 1 (XBP1) using HepaRG (AID 2283540; active = hit-call score of the fitted dose curve at least 0.9, where 1 is the maximum; inactive = score below 0.9). The settings on record: mRNA level, 48 h; actives raise or lower the signal. The gist of the method:
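XBP1 transcript by qRT-PCR (housekeeping-normalized: ACTB, GAPDH, POLR2A) after 48 h chemical treatment of HepaRG cells, 8-point half-log series topping at 100 uM, vehicle 0.5% DMSO. Gain and loss of signal fitted relative to DMSO.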

Test [3] can be described thus: LTEA_HepaRG_LDH_cytotoxicity: Cytotoxicity Assessment in the Life Technologies and Expression Analysis (LTEA) Assay (AID 2283563).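 As to AC50: LDH activity released into spent culture medium as a marker of cell death.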 In short, it runs like this:
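LDH release into culture medium read after 48 h chemical treatment of HepaRG cells. Duplicate wells, eight-point half-log series topping at 100 uM, 0.5% DMSO vehicle and baseline.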

Test [4] is described as follows: ATG_XTT_Cytotoxicity: Cytotoxicity Assessment in the Attagene TRANS-FACTORIAL HepG2 Assay (AID 2283584). The gist of the method: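 Viability endpoint from XTT after 24 h chemical exposure of reporter-transfected human HepG2 liver cells; signal loss fitted relative to DMSO negative control.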
Test [5] is described as follows: TOX21_p53_BLA_p2_viability: Viability Assessment in the Tox21 HCT-116 p53 Agonism Beta-lactamase Assay, Phase 2 (AID 2283591).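 Also: compound exposure lasted 16 h at 37 °C; actives lower the ATP signal meaning cytotoxicity.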 In short, it runs like this:
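Cytotoxicity readout: CellTiter-Glo ATP luminescence, 30 min at room temperature, after the beta-lactamase read. Cells were HCT116 exposed 16 h at 37C to compounds pin-transferred at 217-fold dilution from DMSO stocks.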

Test [6] has as its target Cellular tumor antigen p53 (Homo sapiens) (UniProt P04637). Nature of the test: TOX21_p53_BLA_p2_ratio: Tox21 HCT-116 p53 Agonism Beta-lactamase Assay, Ratio, Phase 2 (AID 2283592). In short, it runs like this:
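Gain-of-signal p53 agonism was scored from the beta-lactamase FRET ratio (460/530 nm, 405 nm excitation) in HCT116 cells treated 16 h at 37C, 5% CO2, with DMSO serving as negative control and baseline.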

A short description of test [7]: TOX21_p53_BLA_p3_viability: Viability Assessment in the Tox21 HCT-116 p53 Agonism Beta-lactamase Assay, Phase 3 (AID 2283593).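 Also: cells exposed to compound for 16 h before reading.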 The gist of the method:
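Cellular ATP was quantified by CellTiter-Glo luminescence, read after 30 min at room temperature. Beforehand, HCT116 cells (4000/well) received compound 5 h post-seeding, 217-fold diluted from DMSO, then incubated 16 h at 37C.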

The target in test [8] is Cellular tumor antigen p53 (Homo sapiens) (UniProt P04637). Nature of the test: TOX21_p53_BLA_p3_ratio: Tox21 HCT-116 p53 Agonism Beta-lactamase Assay, Ratio, Phase 3 (AID 2283596). The gist of the method:
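HCT116 p53-bla cells (4000/well) given compound in DMSO (217-fold dilution) after 5 h, incubated 16 h at 37C. CCF4-AM substrate 2 h at room temperature; 460/530 nm emission ratio, gain fitted against DMSO.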

The nature of test [9]: TOX21_p53_BLA_p4_viability: Viability Assessment in the Tox21 HCT-116 p53 Agonism Beta-lactamase Assay, Phase 4 (AID 2283597).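 Also: hits lower the luminescence signal meaning cytotoxicity.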 The gist of the method:
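Following a 16 h exposure at 37C, the treated HCT116 wells were first read for the FRET ratio. They were then lysed with CellTiter-Glo, and ATP luminescence was recorded after 30 min at room temperature.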

The target in test [10] is Cellular tumor antigen p53 (Homo sapiens) (UniProt P04637). In words: TOX21_p53_BLA_p5_ratio: Tox21 HCT-116 p53 Agonism Beta-lactamase Assay, Ratio, Phase 5 (AID 2283599). The gist of the method:
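Beta-lactamase reporter ratio (blue 460 nm over green 530 nm, 405 nm excitation) after 2 h CCF4-AM loading, in HCT-116 cells exposed 16 h at 37 C to compounds pinned at 217-fold dilution. Increases relative to DMSO baseline scored.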

SMILES strings stand for the structures. Records with an inconclusive call do not appear. The source holds several records for some structures; these can differ, active in one and inactive in another. Activity calls are given as the source filed them. The calls were made as follows, unless noted: active = hit-call score of the fitted dose curve at least 0.9, where 1 is the maximum; inconclusive = response in the unintended direction; inactive = score below 0.9.

The AC50 is the concentration giving half of the maximal activity seen.

Cellular tumor antigen p53 (Homo sapiens), sequence (P04637 whole entry, looked up): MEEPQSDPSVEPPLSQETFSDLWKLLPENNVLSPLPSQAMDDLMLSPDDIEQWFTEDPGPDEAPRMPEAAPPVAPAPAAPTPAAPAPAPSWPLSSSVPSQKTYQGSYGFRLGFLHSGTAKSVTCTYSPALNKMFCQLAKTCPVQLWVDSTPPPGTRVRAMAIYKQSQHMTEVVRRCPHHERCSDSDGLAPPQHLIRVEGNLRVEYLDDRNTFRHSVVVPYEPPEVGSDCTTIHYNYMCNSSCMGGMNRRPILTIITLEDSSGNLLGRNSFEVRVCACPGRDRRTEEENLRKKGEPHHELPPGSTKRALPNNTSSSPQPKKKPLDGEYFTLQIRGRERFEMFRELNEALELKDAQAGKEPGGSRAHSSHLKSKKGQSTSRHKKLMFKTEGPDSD

With `CCCCCCCC(=O)O`, the outcome in test [1], in [2], in test [3], in test [4], in test [5] and in test [6] was inactive. Besides, the call in [7], in [8], in [9] and in test [10] was inactive.
For the compound `CC1=C(/C=C/C(C)=C/C=C/C(C)=C/C(=O)O)C(C)(C)CCC1`, the figures for the AC50 in test [1], in [8] and in test [10] were 16.9 µM (active), 85.7 µM (active) and 86.9 µM (active), respectively. Also, the compound was classed as inactive in test [2], in [3], in [4], in test [6], in test [8] and in test [10].
In the case of `C=C(C)C(=O)OCCC(F)(F)C(F)(F)C(F)(F)C(F)(F)C(F)(F)C(F)(F)F`, the compound was called inactive in test [1], in [2], in test [3], in [4], in test [6] and in [8]. In addition, the outcome in test [9] and in [10] was inactive.
For `CCC(C)(C)C1CCC(O)CC1` (stereo not drawn), the compound was classed as inactive in test [1], in [2], in test [3], in test [4], in [6] and in [8]. In addition, the result in test [10] was inactive.
For the compound `CCCCCCCCOC(=O)CCCCCCCCC(=O)OCCCCCCCC`, the call in test [1], in test [2], in test [3], in test [4], in test [6] and in test [8] was inactive. The compound was classed as inactive in test [9] and in test [10].
With `c1ccc2c(c1)Cc1ccccc1-2`, the result in test [1], in test [2], in [3], in test [5], in [6] and in [8] was inactive. Besides, the compound was classed as inactive in test [9] and in [10]. In addition, the AC50 in test [10] was 87.3 µM (active).
Consider `CC(=O)NC1(c2cccc(F)c2)CCN(CC[C@@]2(c3ccc(Cl)c(Cl)c3)CN(c3ccccc3)C(=O)CO2)CC1`, for which the outcome in test [1] and in [2] was inactive. For the same compound, the AC50 in test [5] was 57.1 µM (active); in test [6], 71.4 µM (active); in [8], 71.6 µM (active); in test [9], 46.2 µM (active); in test [10], 70.3 µM (active).
For the compound `NC(=O)N1C(=O)C(C(=O)c2cc(Cl)cs2)c2cc(F)c(Cl)cc21` (stereo not drawn), the AC50 in test [1] is 57 µM (active); in test [2] it was 12.9 µM (active); in test [3] it was 15.8 µM (active); in test [8], 2.59 µM (active); in test [10], 7.17 µM (active). For the same compound, the result in [5], in [6], in test [7] and in [9] was inactive.
`CN1CCN(c2ccccc2/C=C2\SCCN(c3ccc(Cl)c(Cl)c3)C2=O)CC1`: the compound was classed as inactive in test [1], in [2], in test [5], in [6], in test [8] and in test [9]. The AC50 in [3] was 69.7 µM (active); in test [10], 86 µM (active).
As for `CCCCCCC(=O)O`, the compound was called inactive in test [1], in test [2], in test [3], in test [4], in test [6] and in test [8]. Further, the outcome in [9] was inactive.
`COCC(C)O` (stereo not drawn): the compound was called inactive in [1], in [2], in test [3], in test [4], in test [6] and in test [8]. Moreover, the call in test [9] and in [10] was inactive.
Regarding `CC(O)CO` (stereo not drawn), the outcome in test [1], in test [2], in [5], in test [6], in test [8] and in test [9] was inactive. Moreover, in [10], the outcome was inactive.
For `OC1CCCCC1`, the outcome in test [1], in [2], in test [3], in test [4], in test [6] and in test [8] was inactive. Besides, the call in [9] and in test [10] was inactive.
As for `COc1ccc([N+](=O)[O-])cc1N`, the compound was classed as inactive in test [1], in test [2], in test [3], in test [4], in test [6] and in [8]. In addition, the compound was called inactive in test [9] and in [10].
Regarding `CCCCOCCO`, the compound was called inactive in test [1], in [2], in [3], in test [4], in test [6] and in test [8]. For the same compound, the result in [10] was inactive.
As for `CCCCC(CC)COC(=O)CCCCC(=O)OCC(CC)CCCC` (stereo not drawn), the outcome in [1], in test [2], in test [3], in [4], in test [5] and in test [7] was inactive. Also, the outcome in test [8] and in test [10] was inactive.
